From PubChem BioAssay (NCATS) come the findings set out here.

Activity calls are given as the source filed them. Entries that show only a call come without a potency. The call rests on the fitted dose curve; in most records, active means well fitted inhibition curve with a large enough effect; inconclusive means small, poorly fitted or top-dose-only effect; inactive means no such curve, though single readings can be large or run the other way.

This experiment deals with Pyruvate kinase (Leishmania mexicana) (UniProt Q27686). Nature of the experiment: qHTS Validation Assay for Inhibitors of Leishmania Mexicana Pyruvate Kinase (AID 945). The note with it: purified L. mexicana pyruvate kinase, enzyme activity, E451W mutant enzyme; series mostly up to 57.5 µM. The text has this: NIH Molecular Libraries Screening Centers Network [MLSCN]
Sequence of Pyruvate kinase (Leishmania mexicana) (Q27686 2-499 E452W): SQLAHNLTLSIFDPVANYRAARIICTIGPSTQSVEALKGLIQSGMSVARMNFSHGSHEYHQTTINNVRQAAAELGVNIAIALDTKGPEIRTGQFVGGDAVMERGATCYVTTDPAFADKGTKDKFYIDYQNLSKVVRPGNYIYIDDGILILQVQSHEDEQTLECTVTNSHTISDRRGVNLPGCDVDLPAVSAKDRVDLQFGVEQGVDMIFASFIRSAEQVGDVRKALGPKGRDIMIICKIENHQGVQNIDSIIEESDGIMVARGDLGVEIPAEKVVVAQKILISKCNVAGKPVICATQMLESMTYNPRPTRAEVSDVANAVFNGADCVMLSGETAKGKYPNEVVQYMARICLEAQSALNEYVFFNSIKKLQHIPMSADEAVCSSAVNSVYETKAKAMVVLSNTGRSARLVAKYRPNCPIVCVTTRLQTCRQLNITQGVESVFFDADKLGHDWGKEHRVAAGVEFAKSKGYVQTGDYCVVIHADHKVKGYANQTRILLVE
NIH Chemical Genomics Center [NCGC]
PI names: Malcom Walkinshaw, Hugh Morgan and Linda Gilmore
University of Edinburgh, Edinburgh, UK
Species of Leishmania are responsible for a wide spectrum of diseases throughout the tropics and subtropics, ranging from self-healing ulcers to highly disfiguring lesions and serious, often lethal visceral diseases, such as kala-azar. In Leishmania spp. it has been shown that both sugar uptake and gluconeogenesis are necessary to synthesize sufficient hexose-phosphate required for the production of glycoconjugates and the intracellular polysaccharide mannan which are essential for both replication and virulence of the parasites. Therefore, most of the enzymes participating in glycolysis and gluconeogenesis are expected to be essential (Naderer et al., 2006). The assay described here targets pyruvate kinase from Leishmania mexicania (LmPYK) that was obtained as a highly purified preparation from the University of Edinburgh (E451W mutant was provided). A 1536 well assay protocol was set up and validated by screening the LOPAC library in triplicate as an eight point concentration-titration series using the qHTS platform developed at the NCGC.
NCGC Assay Protocol Summary:
Three uL of substrate mix (final concentrations, 50 mM imidazole pH 7.2, 50 mM KCl, 7 mM MgCl2, 0.5 mM PEP, 0.1 mM ADP, 0.01% Tween 20, 0.05% BSA) was dispensed into white solid medium binding Greiner 1536 well plates. 23 nL of compound were delivered by a pin tool and 1 uL of enzyme mix (final concentration, 0.2 nM LmPYK, 50 mM imidazole pH 7.2, 0.05% BSA) was added. Plates were covered with stainless steel gasket-lined lids and incubated at room temperature for 1 hour. Two uL of detection and kinase stop mix (PKLight, Lonza) was added, and luminescence read by a ViewLux (Perkin Elmer) at 2 second exposure/plate using 2x binning. Controls on each plate were as follows: column 1, sixteen-point titration (1:2 dilutions) in duplicate the LmPK activator LOPAC-C8145 beginning at 57 uM final concentration; column 2, sixteen-point titration (1:2 dilutions) in duplicate activator LOPAC-S4063 beginning at 57 uM final concentration; column 3, column 4 DMSO only. Data were normalized to the neutral control (column 3).
(In qHTS, concentration-response curves come from the screen itself.)
For `COc1ccccc1N1CCN(CCCNc2c(C)c(=O)n(C)c(=O)n2C)CC1`, the Potency entry is “inactive”.

On to `O=c1[nH]c(=O)c2nc3ccccc3nc2[nH]1`, for which the Potency entry was “inactive”.

With `NCCS(=O)O`, the Potency result was “inactive”.

Regarding `O=c1[nH]ccc2c(O)cccc12`, the Potency entry is “inactive”.

In the case of `O=C1NC(=O)c2cc(Nc3ccccc3)c(Nc3ccccc3)cc21`, the Potency entry is “inactive”.

With `C=CC[C@H](N)C(=O)O`, the Potency result is “inactive”.

Turning to `Cc1ccc([N+](=O)[O-])cc1S(=O)(=O)N(C)C`, the Potency result was “inactive”.

As for `O=C(O)/C=C/c1ccc(O)c(O)c1`, the Potency result was “inactive”.

For `CCCCCCCCCCCCCCSCC(=O)O`, the Potency result is “inactive”.

Consider `O=c1cc(-c2ccccc2)[nH]c2nc(Cl)ccc12`, for which the Potency entry is “inactive”.

Take `NC/C=C\C(=O)O`: the Potency result is “inactive”.

As to `COc1cc(N)c(Cl)cc1C(=O)OCCN1CCCCC1`, the Potency result was “inactive”.

Turning to `CCCCOC(=O)NS(=O)(=O)c1sc(CC(C)C)cc1-c1ccc(Cn2c(CC)nc3c(C)cc(C)nc32)cc1`, the Potency result was “inactive”.

In the case of `Cc1nc(N=Nc2ccc(S(=O)(=O)O)cc2S(=O)(=O)O)c(COP(=O)(O)O)c(C=O)c1O`, the Potency entry is “inactive”.

`COc1ccccc1N1CCN(CCCCNC(=O)c2ccc3ccccc3c2)CC1`: the Potency result was “inactive”.

In the case of `CC(N)=O`, the Potency result was “inactive”.

Turning to `O=C(OCCN1CCOCC1)C1(c2ccccc2)CCCCC1`, the Potency entry is “inactive”.

Take `O=C(O)C1CCNCC1`: the Potency result was “inactive”.

As to `N#CC(C#N)=C(N)/C(C#N)=C/c1ccc(O)cc1`, the Potency entry was “inactive”.

`Cc1cc2c(cc1Cl)N(C(=O)Nc1ccnc3ccccc13)CC2`: the Potency entry was “inactive”.

Take `Cc1cccc(C(=O)NCN2CCN(c3ccccc3C#N)CC2)c1`: the Potency entry is “inactive”.

Turning to `N[C@H](C(=O)O)c1cc(O)cc(O)c1`, the Potency result was “inactive”.

As to `Cn1c(=O)c2[nH]c(-c3ccc(S(=O)(=O)O)cc3)nc2n(C)c1=O`, the Potency result is “inactive”.

For the compound `NCCCNCCCCNCCCN`, the Potency result is “inactive”.

Consider `O=C(O)C1=CCNCC1`, for which the Potency entry is “inactive”.

For the compound `O=C(O)c1ccccc1Nc1ccccc1`, the Potency entry is “inactive”.

For the compound `CCCCCCN(CCCCCC)C(=O)Cc1c(-c2ccc(F)cc2)[nH]c2ccccc12`, the Potency result is “inactive”.

As to `CNCCNS(=O)(=O)c1cccc2cnccc12`, the Potency result is “inactive”.

Consider `O=C(O)c1cccnc1C(=O)O`, for which the Potency entry was “inactive”.

`CC[C@@H]1Cc2cc(O)ccc2C2=C1c1ccc(O)cc1C[C@H]2CC`: the Potency result is “inactive”.

Regarding `CCC(=O)N1CCN(C(=O)c2ccccc2)CC1`, the Potency result is “inactive”.

Take `N=C(N)SCCN`: the Potency result is “inactive”.

On to `C[C@H](NC(=O)/C(C#N)=C/c1ccc(O)c(O)c1)c1ccccc1`, for which the Potency entry is “inactive”.

With `CC[C@H](NC(=O)c1c(C)c(-c2ccccc2)nc2ccccc12)c1ccccc1`, the Potency entry was “inactive”.

`CC(C)(CO)Cc1cc(C(C)(C)C)c(O)c(C(C)(C)C)c1`: the Potency result was “inactive”.

`COCc1nc2c([nH]1)c(=O)n(C)c(=O)n2CC(C)C`: the Potency result is “inactive”.

In the case of `Cn1c(=O)[nH]c2ncn(C)c2c1=O`, the Potency entry was “inactive”.

As to `N[C@@H](Cc1ccc(O)c(I)c1)C(=O)O`, the Potency result is “inactive”.

Regarding `C#CCn1c(=O)c2c(ncn2C)n(C)c1=O`, the Potency entry was “inactive”.

On to `C[C@H](O)C(=O)C1=Nc2c(nc(N)[nH]c2=O)NC1`, for which the Potency result was “inactive”.
